HEK293 cAMP ctrl – qHTS Assay for Agonists of the Thyroid Stimulating Hormone Receptor: Activators of Intracellular cAMP Concentrations in Parental HEK 293. parental HEK293 CNG cAMP sensor, membrane potential fluorescence. actives 2.5% (n = 73,000). Potency, µM (series often up to 57.1 µM), without a hit: at the top dose activation, usual class: activators; also: % of control where 0% means no effect; nearly all actives have a fitted effect of over 55% in size
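Parental HEK 293 cells stably expressing a modified CNG channel (no TSHR) report cAMP rise as membrane depolarization. Membrane potential dye with 100 uM RO 20-1724 was loaded for 60 min at room temperature, then compound added for 30 min; fluorescence read at 590 nm.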
TSHR ag – qHTS Assay for Agonists of the Thyroid Stimulating Hormone Receptor | HEK293-CNG-TSHR cells (CNG channel as cAMP sensor), membrane potential dye, cAMP | Potency, µM (series often up to 57.1 µM), for the others: at the top dose activation, usual class: activators | actives 0.48% (n = 73,000) | AID 926, 2007; active = well fitted activation curve with a large enough effect in the main read-out, with a control signal flat, not every such curve was filed as active; inconclusive = small, poorly fitted or top-dose-only effect, or a change in a side signal; inactive = no such curve, though single readings can be large or run the other way; % of control where 0% means no effect;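 also: the control signal comes from parental cells without the receptor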
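cAMP rise detected as CNG-channel membrane depolarization by fluorescent dye (emission 590 nm), 30 min after compound, following 60 min dye loading containing 100 uM RO 20-1724 at room temperature. Cells: TSHR/CNG HEK 293, with parental CNG HEK 293 as control.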
GBA mod – Glucocerebrosidase; purified enzyme, resorufin glucoside fluorescence (screen aimed at inhibitors), 20 min; Potency, µM; actives 1.1% (n = 48,000); in the data active = potency below about 15 µM; inconclusive = mostly about 16 µM to 33 µM;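 also: the screen sought inhibitors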
Target sequence (P04062 whole entry, looked up): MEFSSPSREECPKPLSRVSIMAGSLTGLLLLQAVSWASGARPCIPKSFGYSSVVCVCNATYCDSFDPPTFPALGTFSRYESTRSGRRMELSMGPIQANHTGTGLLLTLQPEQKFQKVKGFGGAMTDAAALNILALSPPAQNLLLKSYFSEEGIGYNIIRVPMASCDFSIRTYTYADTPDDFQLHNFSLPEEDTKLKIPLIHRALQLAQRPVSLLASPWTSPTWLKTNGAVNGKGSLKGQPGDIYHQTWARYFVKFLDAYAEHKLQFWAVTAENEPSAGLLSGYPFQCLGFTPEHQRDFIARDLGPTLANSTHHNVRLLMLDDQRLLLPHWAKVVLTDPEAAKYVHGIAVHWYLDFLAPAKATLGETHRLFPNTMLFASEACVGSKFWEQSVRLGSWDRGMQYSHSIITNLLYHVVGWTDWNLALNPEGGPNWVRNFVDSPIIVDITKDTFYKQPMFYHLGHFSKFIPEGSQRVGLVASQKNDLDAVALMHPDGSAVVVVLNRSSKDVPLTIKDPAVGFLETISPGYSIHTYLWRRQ
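Wild-type enzyme at 0.2 nM final in 50mM citric acid/KH2PO4, 10mM sodium taurocholate, 0.01% tween-20, pH 5.9, with resorufin beta-D-glucopyranoside at 30 uM final. Compounds titrated, 20 min at RT, red fluorescence read; AC50 from titration.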
ERK AVP block – qHTS Assay for Inhibitors of the ERK Signaling Pathway using a Homogeneous Screening Assay; HEK293-V1b, vasopressin-stimulated pERK AlphaScreen; Potency, µM (titrated, usually from 57.5 µM), inactives show top-dose activity, negative = inhibition, usual class: inhibitors; actives 0.99% (n = 72,000); AID 995, 2007; also: % is scaled to controls: 0 for no effect and ±100 for the full control effect; nearly all actives have a fitted effect of over 55% in size
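HEK293 cells stably expressing V1b receptor, seeded overnight in 1% FBS, were treated with compounds for 30 min at 37C, then stimulated 5 min with 25 nM vasopressin; phospho-ERK read by AlphaScreen SureFire after lysis.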
PK Bst – Pyruvate Kinase; purified pyruvate kinase, luminescence ATP production; ribose 5-phosphate activator present at AC10; AID 361, 2006; Potency, µM; actives 1.2% (n = 51,000); in the data active = potency below about 11 µM; inconclusive = mostly about 12 µM to 25 µM;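 the screen sought inhibitors and activators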;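 also: scaled between full activation by ribose 5 phosphate and full inhibition by luteolin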
Luciferase inh – qHTS Assay for Inhibitors of Firefly Luciferase | Luciferin 4-monooxygenase (Photinus pyralis), P08659 | purified firefly luciferase, luminescence, 8 min | Potency, µM (top dose mostly 57.1 µM), without a hit: at the top dose activity change, negative = inhibition, usual class: inhibitors | actives 2.2% (n = 72,000) | AID 411, 2009; also: % is scaled to controls: 0 for no effect and ±100 for the full control effect; nearly all actives have a fitted effect of over 40% in size
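Compounds were tested as concentration series (qHTS) against purified P. pyralis luciferase with luciferin and 10 uM ATP in 50 mM imidazole pH 7.2, 50 mM KCl, 7 mM MgCl2, 0.01% Tween 20, 0.05% BSA. Luminescence was read after 8 min at ambient temperature.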
An asterisk follows results filed as active; [ ] = remark or other dose. Hits are enriched below; roughly 6.1% of the tested compounds scored in any of these assays. Unless noted, calls follow the shape of the dose curve; as a rule, active = well fitted curve in the direction sought with a large enough effect; inconclusive = small, poorly fitted or top-dose-only effect, or another doubt; inactive = no such curve, though single readings can be large; an effect the other way counts as inactive or inconclusive. Potency is read from the fitted curve at half-maximal effect.

O=c1c(-c2ccccc2)coc2cc(O)cc(O)c12 was read as ERK AVP block -13.4%.
Screening COC(=O)[C@@H](NC(=O)c1cc(-c2ccccc2)nc2ccccc12)c1ccccc1 returned HEK293 cAMP ctrl 3.16µM*, TSHR ag inconclusive and Luciferase inh 1.8%.
`COc1cc2c(cc1OC)C1C(=O)c3c(O)cc4c(c3OC1CO2)C=CC(C)(C)O4` (stereo not given) gave ERK AVP block -28.3%.
`COC(=O)c1ccc(OC)c(CSc2nnc(COc3ccccc3)o2)c1` gave HEK293 cAMP ctrl 12.6µM*, TSHR ag inconclusive, GBA mod >76.9, ERK AVP block 1.4%, PK Bst >57 and Luciferase inh -0.6%.
COCC(=O)N1CCC2(CC1)CN(C(c1ccccc1)c1ccccc1)C2 was read as HEK293 cAMP ctrl 15.4%, TSHR ag 7.4%, ERK AVP block 0.4% and Luciferase inh -0.3%[11.4 µM].
Screening COc1nc(Nc2ccc(O)cc2)nc(OC(C(F)(F)F)C(F)(F)F)n1 returned HEK293 cAMP ctrl -0.8%, TSHR ag 7.9%[11.4 µM], GBA mod >76.9, ERK AVP block 2µM*, PK Bst >57 and Luciferase inh -1.2%.
CCOC(=O)CSc1nnc(-c2ccc(Cl)cc2Cl)o1 was read as HEK293 cAMP ctrl inconclusive, TSHR ag inconclusive, GBA mod >76.9, ERK AVP block -4.1% and Luciferase inh 12.6µM*.
`Cc1cccc(-c2noc(CN(C(=O)c3ccc(Br)o3)C(C)C)n2)c1` gave HEK293 cAMP ctrl inconclusive, TSHR ag inconclusive, GBA mod >76.9, ERK AVP block -6.7%, PK Bst >57 and Luciferase inh 1.2%.
Screening COc1ccc(-c2cc(-c3ccccc3)nc(N3CCCC3)n2)cc1OC returned HEK293 cAMP ctrl 10.9%[11.4 µM], TSHR ag 3.16µM*, ERK AVP block 30.4% and Luciferase inh 1.1%.
For Clc1ccccc1-c1nccc(NCc2cccs2)n1 the results were HEK293 cAMP ctrl inconclusive, TSHR ag inconclusive, ERK AVP block 15.8µM* and Luciferase inh -1.0%[2.29 µM].
`CCCn1c(=O)c2ccccc2n2c(SCC(=O)NCc3cccs3)nnc12` gave HEK293 cAMP ctrl 20µM*, TSHR ag inconclusive, GBA mod >76.9, ERK AVP block inconclusive and Luciferase inh 0.5%.
Screening O=c1cnc2cnc(Oc3ccccc3)nc2n1Cc1cccs1 returned HEK293 cAMP ctrl 20µM*, TSHR ag inconclusive, ERK AVP block -17.3% and Luciferase inh 1.4%[11.4 µM].
Oc1cc2c(c(Cl)c1O)CCNC[C@H]2c1ccccc1 was read as HEK293 cAMP ctrl 19.6%, TSHR ag 17.1%, ERK AVP block -16.4% and Luciferase inh 2.5%.
For O=c1[nH]c(-c2ccccc2O)nc2c1CCCC2 the results were HEK293 cAMP ctrl inconclusive, TSHR ag inconclusive, GBA mod 7.46*, ERK AVP block -2.1%, PK Bst >57 and Luciferase inh -0.7%.
Screening O=C1CC(c2ccccc2)Cc2nc(NCc3ccco3)ncc21 (stereo not given) returned HEK293 cAMP ctrl 18.7%, TSHR ag 19.5%, GBA mod >76.9, ERK AVP block inconclusive, PK Bst 5.17* and Luciferase inh 3.16µM*.
Screening N#Cc1ccc2c(c1)N(CCCN1CCC(O)CC1)c1ccccc1S2 returned ERK AVP block 34.5%.
For CCNc1ncc2nc(-c3cccs3)c(=O)n(-c3ccccc3)c2n1 the results were HEK293 cAMP ctrl inconclusive, TSHR ag inconclusive, ERK AVP block -18.6% and Luciferase inh 0.2%[11.4 µM].

Source: PubChem
